# Experimental data: PubChem BioAssay
# Where “and” joins values, the source holds several entries; their conditions need not be identical. Identical values can stand only once. Inconclusive results are not listed. Calls of active or inactive are those of the source.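 Rule for the calls, unless noted: active = compounds whose cell count with miR-34 switched on is under 0.7 times the count with it off; inactive = the rest.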
# Columns and labels:
# [1] = SU-DIPG-VI glioma cell viability, MIPE4.0 library, CellTiter-Glo luminescence, qHTS (AID 1347066; cut-off not given, nearly all actives have AC50 up to about 30 µM;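 note: cells exposed to compound for 48 hours before readout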); conditions: CellTiter-Glo ATP luminescence
# [2] = JHH-DIPG-1 glioma cell viability, MIPE5.0 library, CellTiter-Glo luminescence, qHTS (AID 1347067; cut-off not given, nearly all actives have AC50 up to about 26 µM;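 note: cells exposed to compound for 48 hours before readout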); conditions: JHH-DIPG-1 glioma viability, CellTiter-Glo ATP luminescence
# [3] = SU-DIPG-XXV glioma cell viability, MIPE5.0 library, qHTS (AID 1347068; cut-off not given, nearly all actives have IC50 up to about 30 µM;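 for IC50: cells exposed to compound for 48 hours before viability readout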)
# [4] = sensitizers of A549 cells to miR-34 induction, primary screen, imaging, A549 dox-inducible miR-34, nuclei and caspase counts (AID 1347080); conditions: A549 miR-34 inducible, Hoechst nuclei count, 48 h
# [5] = molecular target: NAD(+) hydrolase SARM1 (Homo sapiens) (UniProt Q6SZW1); assay: SARM1 TIR NADase inhibitors, cell lysate, NAD-Glo luminescence (AID 1508614;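 active = compound whose remaining NAD level is above about 45 nM, limit read from the data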;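 note: higher remaining NAD means stronger inhibition of SARM1 NADase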); conditions: SAM-TIR HEK293T lysate NADase, at 1 µM, stronger effect = higher value
# [6] = molecular target: Mitogen-activated protein kinase 7 (Homo sapiens) (UniProt Q13164); assay: ERK5 transactivation activators in reporter cells, primary screen, cell-based, HTS (AID 1508626;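 active = luciferase signal above three times the same-plate solvent-only control wells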;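 note: luciferase driven by Gal4-ERK5 fusion binding five Gal4 sites before minimal TATA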); conditions: HeLa Gal4-ERK5 transactivation, 18 h, at 5 µM, stronger effect = higher value
# [7] = viability loss in pontine glioma line – cell-based, SU-DIPG-XXV, MIPE5.0, CellTiter-Glo, qHTS, dose response (AID 1347065; cut-off not given, nearly all actives have AC50 up to about 26 µM;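 note: cells exposed to compound for 48 hours before ATP readout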); conditions: CellTiter-Glo ATP luminescence
# [8] = phospholipid biosynthesis inhibitors in animal cells, primary screen, cell-based, LOPAC library, screen 4 (AID 1347384; call rule not given here); conditions: phospholipid biosynthesis inhibition screen, at 10 µM
# [9] = survival rescue of mitochondrial mutant cells in low glucose, primary screen, MELAS cybrids, Rieske KO mouse fibroblasts, CellTiter-Glo (AID 1508586;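 active = mean z-score across replicates of 1.96 or higher in either the MELAS or the Rieske mutant cell line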;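 note: z relative to plate mean and SD of compound and empty wells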)
# [10] = viability rescue of complex I mutant cybrids, primary screen, cell-based, galactose medium, ATP luminescence (AID 1645843;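 active = z-score of at least 1.8 in each of two replicates, scored against plate mean and spread of sample wells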;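 note: positive z means more ATP and so rescue of galactose-driven cybrid death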); conditions: complex I mutant cybrid cells, 72 h, stronger effect = higher value
# [11] = stronger effect = lower value, cell number ratio, induced over uninduced
# [12] = measured here: relative caspase fold change +Dox/-Dox
# [13] = measured here: total cells with miR-34 induction, stronger effect = lower value
# [14] = measured here: total cells without miR-34 induction
# [15] = MELAS cybrid survival, CellTiter-Glo 48 h, stronger effect = higher value
# [16] = Rieske KO mouse fibroblast survival, CellTiter-Glo 72 h
# Chain of NAD(+) hydrolase SARM1 (Homo sapiens) (Q6SZW1 whole entry, looked up, the tested form may be a part): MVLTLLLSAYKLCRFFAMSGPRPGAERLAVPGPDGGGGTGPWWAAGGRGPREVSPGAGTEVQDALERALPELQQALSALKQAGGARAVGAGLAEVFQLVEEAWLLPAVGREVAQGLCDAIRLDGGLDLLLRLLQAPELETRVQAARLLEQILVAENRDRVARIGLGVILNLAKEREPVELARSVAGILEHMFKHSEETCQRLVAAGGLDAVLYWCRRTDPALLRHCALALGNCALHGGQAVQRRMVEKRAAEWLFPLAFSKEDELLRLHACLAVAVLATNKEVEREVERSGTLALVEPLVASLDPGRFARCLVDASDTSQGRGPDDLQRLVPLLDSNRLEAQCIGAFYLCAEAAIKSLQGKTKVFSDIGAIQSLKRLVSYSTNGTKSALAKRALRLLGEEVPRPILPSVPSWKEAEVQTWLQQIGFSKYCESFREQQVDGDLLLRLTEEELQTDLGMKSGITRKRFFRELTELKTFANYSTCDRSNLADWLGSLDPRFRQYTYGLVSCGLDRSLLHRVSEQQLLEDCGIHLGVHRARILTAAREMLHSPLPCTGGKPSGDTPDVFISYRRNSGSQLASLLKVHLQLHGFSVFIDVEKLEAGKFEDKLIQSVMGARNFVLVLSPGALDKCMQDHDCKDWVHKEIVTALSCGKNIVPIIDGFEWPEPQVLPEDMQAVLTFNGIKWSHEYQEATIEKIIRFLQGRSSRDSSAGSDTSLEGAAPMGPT
# Chain of Mitogen-activated protein kinase 7 (Homo sapiens) (Q13164 whole entry, looked up, the tested form may be a part): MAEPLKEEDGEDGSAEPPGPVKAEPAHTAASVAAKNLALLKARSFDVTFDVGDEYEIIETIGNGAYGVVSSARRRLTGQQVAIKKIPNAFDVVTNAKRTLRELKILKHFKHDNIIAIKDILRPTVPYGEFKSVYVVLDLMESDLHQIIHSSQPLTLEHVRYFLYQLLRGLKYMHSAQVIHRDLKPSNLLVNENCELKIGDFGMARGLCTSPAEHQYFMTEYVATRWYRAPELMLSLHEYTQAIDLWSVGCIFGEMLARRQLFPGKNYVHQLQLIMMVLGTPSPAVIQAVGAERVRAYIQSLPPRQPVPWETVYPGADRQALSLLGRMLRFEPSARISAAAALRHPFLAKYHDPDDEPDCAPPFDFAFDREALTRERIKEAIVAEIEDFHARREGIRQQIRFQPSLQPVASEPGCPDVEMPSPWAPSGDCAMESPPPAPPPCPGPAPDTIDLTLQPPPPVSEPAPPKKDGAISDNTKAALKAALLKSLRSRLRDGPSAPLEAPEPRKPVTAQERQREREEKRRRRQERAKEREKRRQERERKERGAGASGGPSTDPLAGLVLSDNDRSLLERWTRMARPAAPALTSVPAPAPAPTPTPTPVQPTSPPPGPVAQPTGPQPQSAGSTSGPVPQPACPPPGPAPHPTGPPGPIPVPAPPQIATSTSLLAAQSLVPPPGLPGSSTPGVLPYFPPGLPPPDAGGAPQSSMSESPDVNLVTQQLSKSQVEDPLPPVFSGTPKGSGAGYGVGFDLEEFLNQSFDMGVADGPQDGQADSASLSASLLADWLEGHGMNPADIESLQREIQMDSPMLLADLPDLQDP
SMILES,outcome [1],outcome [2],outcome [3],"fold change [4, 11]","fold change [4, 12]","cell count [4, 13]","cell count [4, 14]",remaining NAD [5],luciferase signal [6],outcome [7],outcome [8],"z-score [9, 15]","z-score [9, 16]",z-score [10],AC50 [7],AC50 [2],IC50 [3]
OC[C@H]1O[C@@H](O[C@@H]2[C@@H](CO)O[C@](O)(CO)[C@H]2O)[C@H](O)[C@@H](O)[C@H]1O,inactive,inactive,inactive,0.922 (inactive),1.95,11500,12500,10 nM (inactive),16 AU (inactive),–,–,–,–,–,–,–,–
O=C1CCc2cc(OCCCCc3nnnn3C3CCCCC3)ccc2N1,–,inactive,–,–,–,–,–,10 nM (inactive),96 AU (inactive),inactive,inactive,-0.457 (inactive) and 0.645 (inactive),0.52 and 0.278,-1.27 (inactive) and -0.71 (inactive),–,–,–
COc1ncnc(NS(=O)(=O)c2ccc(N)cc2)c1OC,inactive,inactive,inactive,0.905 (inactive) and 0.917 (inactive) and 0.89 (inactive),0.874 and 2.12 and 1.28,9490 and 11800 and 9350,10500 and 12900,10 nM (inactive),–,–,–,0.681 (inactive) and -0.67 (inactive),0.678 and -1.38,-0.18 (inactive),–,–,–
Cc1cc(C2CCCCC2)n(O)c(=O)c1,–,–,–,–,–,–,–,10 nM (inactive),52 AU (inactive),–,–,0.334 (inactive) and 0.408 (inactive) and 0.404 (inactive),-0.762 and -0.715 and 0.148,–,2.35 µM (active),2.63 µM (active),–
O=C1N(c2ccccc2)c2ccccc2C1(Cc1ccncc1)Cc1ccncc1,inactive,inactive,inactive,1.1 (inactive) and 0.81 (inactive) and 0.995 (inactive),1.28 and 1.84 and 1.46,10000 and 7730 and 7820,9180 and 9540 and 7860,–,–,–,inactive,–,–,-0.165 (inactive) and 0.43 (inactive) and -0.3 (inactive),–,–,–
O=P(O)(O)C(O)(Cc1cccnc1)P(=O)(O)O,inactive,inactive,inactive,0.901 (inactive) and 0.801 (inactive),4.65 and 1.35,12400 and 8410,13700 and 10500,10 nM (inactive),1260 AU (active),–,–,0.589 (inactive) and -0.187 (inactive),0.376 and -0.746,0.515 (inactive),–,–,–
O=C1CCc2ccc(OCCCCN3CCN(c4cccc(Cl)c4Cl)CC3)cc2N1,–,–,–,–,–,–,–,10 nM (inactive),–,–,–,-0.393 (inactive) and -1.22 (inactive) and -0.905 (inactive),0.269 and 1.31 and -0.2,-1.88 (inactive) and -2.22 (inactive),13.2 µM (active),–,–
CCCCOc1ccc(CC(=O)NO)cc1,–,–,inactive,0.904 (inactive) and 0.891 (inactive),1.17 and 0.62,7500 and 10000,8290 and 11200,10 nM (inactive),44 AU (inactive),inactive,–,-0.309 (inactive) and 0.359 (inactive),0.677 and -0.599,–,–,–,–
C/C=C(/C(=C/C)c1ccc(O)cc1)c1ccc(O)cc1,inactive,–,–,0.888 (inactive) and 0.901 (inactive),1.32 and 1.91,7250 and 10300,8160 and 11500,10 nM (inactive),72 AU (inactive),–,–,-1.21 (inactive),-1.14,–,–,20.9 µM (active),23.5 µM (active)
C#CCN[C@@H]1CCc2ccccc21,inactive,inactive,inactive,0.9 (inactive),0.614,8560,9500,10 nM (inactive),–,–,–,-0.17 (inactive),0.336,–,–,–,–
CNC[C@H](O)c1ccc(O)c(O)c1,inactive,inactive,inactive,0.963 (inactive),1.01,10100,10500,10 nM (inactive),24 AU (inactive),–,inactive,–,–,-1.02 (inactive),–,–,–
C#C[C@]1(O)CC[C@H]2[C@@H]3[C@H](C)CC4=C(CCC(=O)C4)[C@H]3CC[C@@]21C,–,–,inactive,0.908 (inactive) and 0.883 (inactive),0.948 and 1.2,5910 and 8230,6510 and 9320,10 nM (inactive),–,inactive,–,0.727 (inactive) and 0.175 (inactive),0.291 and -0.0373,-0.015 (inactive),–,–,–
CC(C)(C)NC(=O)[C@H]1CC[C@H]2[C@@H]3CC[C@H]4NC(=O)C=C[C@]4(C)[C@H]3CC[C@]12C,inactive,inactive,inactive,0.927 (inactive) and 0.774 (inactive),1.11 and 2.31,8640 and 8130,9320 and 10500,10 nM (inactive),–,–,–,0.136 (inactive) and 0.187 (inactive),0.621 and 0.926,0.465 (inactive),–,–,–
CO[C@@]12[C@H](COC(N)=O)C3=C(C(=O)C(C)=C(N)C3=O)N1C[C@@H]1N[C@@H]12,–,–,–,1.21 (inactive) and 1.12 (inactive),0.667 and 0.791,1280 and 1220,1060 and 1090,10 nM (inactive),44 AU (inactive),–,–,-0.241 (inactive),-1.21,-1.99 (inactive),9.34 µM (active),3.32 µM (active),–
C1CCC(C(CC2CCCCN2)C2CCCCC2)CC1 (centres undefined),–,–,–,0.746 (inactive) and 0.859 (inactive),0.891 and 3.18,5600 and 9890,7500 and 11500,10 nM (inactive),140 AU (inactive),–,–,-1.07 (inactive),0.712,–,10.5 µM (active),8.33 µM (active),–
